This is one part of a sample in which hits are shown more often than they occur.
RMI FANCM FP – disruptors of RMI1/RMI2 association with MM2 peptide – biochemical, fluorescence polarization, human, primary screen; RMI core complex (RMI1/RMI2) binding to FANCM MM2 peptide, human; RMI core complex with F-MM2 peptide; stronger effect = lower value; FP signal (polarization) at 33 µM; 70,000 tested, 0.58% active; in the data active = FP signal below about 40
Starred values were filed as active, the others as inactive.

SMILES	RMI FANCM FP
CN1CC(O)C(O)C(O)C1CO (stereo unspecified)	60
O=C(O)c1cc(O)c2c(c1)[C@@H]([C@H]1c3cc(C(=O)O)cc(O)c3C(=O)c3c(O[C@H]4O[C@H](CO)[C@@H](O)[C@H](O)[C@H]4O)cccc31)c1cccc(O[C@H]3O[C@H](CO)[C@@H](O)[C@H](O)[C@H]3O)c1C2=O	22*
Clc1ccc(-c2nnnn2-c2ccc(Cl)cc2)cc1	52
Cc1nc2ccccc2c(=O)n1-c1ccc(NS(C)(=O)=O)cc1	54
N#Cc1c(N)sc2c1CCC2	50
CC(C)C(=O)Nc1nc(NC(=O)C(C)C)nc(-c2ccccc2C(F)(F)F)n1	58
COc1ccc(-c2noc(CSc3nc4ccsc4c(=O)n3C)n2)cc1	73
CSc1nc(C)nc(Sc2ccccn2)c1C#N	51
COc1ccc(S(=O)(=O)N=C2C=C(Nc3cccc(C)c3)C(=O)c3ccccc32)cc1	13*
O=C(NNC(=O)c1cccn(Cc2ccc(Cl)c(Cl)c2)c1=O)c1ccco1	60
CCN(CC)c1ccc(C=Nc2sc(C)c(C)c2C#N)cc1	68
Oc1c(Cl)cc(Cl)cc1/C=N\NC(=S)NC1CC2CCC1C2 (stereo unspecified)	11*
O=C(Nc1ccc(S(=O)(=O)N2CCOCC2)cc1)c1ccc(Cl)cc1	55
N#Cc1c(=O)[nH]c(O)c2c(=N)oc3ccc(Cl)cc3c12	10*
O=C(CC1C(=O)NCCN1C(=O)Nc1ccc(OCc2ccccc2)cc1)Nc1ccc(F)cc1 (stereo unspecified)	62
CC1(C)SC2C(NC(=O)C(N)c3ccccc3)C(=O)N2C1C(=O)O (stereo unspecified)	60
CN1C(=O)c2cccc(NC(=O)c3ccc(N(C)C)cc3)c2C1=O	68
COc1ccc(S(=O)(=O)NCC(c2ccc(N(C)C)cc2)N2CCc3ccccc3C2)cc1OC (stereo unspecified)	55
O=C(CCS(=O)(=O)c1ccc(Cl)cc1)Nc1nnc(-c2ccc(F)cc2)o1	34*
COc1ccc(C2c3sc(=O)[nH]c3SC3C4CC(C5C(=O)N(c6ccccc6)C(=O)C45)C23)cc1 (stereo unspecified)	56
Cc1ccccc1C(=O)Nc1sc(-c2ccccc2)cc1C(N)=O	65
COc1ccc(Nc2ncnc3c2oc2ccccc23)c(OC)c1	66
CCOC(=O)Cn1c(-c2cccnc2)nc(-c2ccccc2)c1-c1ccccc1	62
CCN1CCc2c(sc(NC(=O)CCS(=O)(=O)c3ccc(F)cc3)c2C(N)=O)C1	37*
CCOC(=O)C(=Cc1ccc(-c2ccccc2[N+](=O)[O-])o1)C(=O)OCC	58
SMILES	RMI FANCM FP
Oc1c(Br)cc(Br)cc1C=Nc1ccc(-c2ccccc2)cc1	43
N=c1c2cnn(-c3ccccc3)c2ncn1/N=C\c1ccc([N+](=O)[O-])cc1	39*
O=C(Cn1c2c(c(=O)n(C3CCCCC3)c1=O)CCC2)NCc1cccnc1	57
O=C(/C=C/c1ccc(-c2cccc(Br)c2)o1)c1ccco1	77
O=C(Cn1nc(C2CC2)c2cnn(-c3cccc(Cl)c3)c2c1=O)NCC1CCCO1 (stereo unspecified)	66
O=C(c1ccc(F)c(F)c1)N1CCN(c2ccc(-c3ccco3)nn2)CC1	54
CCOC(=O)c1c(NC(=O)c2ccc(Br)s2)sc(C)c1C	79
COc1cccc(CNC(=O)Cn2c(=O)n(Cc3ccccc3Cl)c(=O)c3nccnc32)c1OC	66
CCN(CC)CCN(C(=O)c1cccc(C)c1)c1nc2ccc(Cl)cc2s1	92
Clc1cccnn1	-3*
OC(c1ccccc1)c1nc2ccccc2[nH]1 (stereo unspecified)	60
CC1CCN(C2=NC(=O)/C(=C\c3ccccc3)S2)CC1	58
O=c1[nH][nH]c2ccccc2c1=O	63
CN(C)S(=O)(=O)Nc1cccc2cccnc12	63
O=C(Nc1nnc(Cc2ccccc2)o1)C1CCCC1	64
COc1ccc2nc(-c3ccc(F)c(NC(=O)c4ccccc4C)c3)cn2n1	98
O=C1NC(=Nc2ccccc2)S/C1=C/C=C/c1ccco1	27*
Cc1nc(Oc2ccccc2)cc(N2CCN(C(=O)/C=C/c3ccccc3)CC2)n1	57
CCc1c2c(nc3sc(C(=O)Nc4ccc(-c5nc6ccccc6s5)cc4)c(N)c13)CC(C)(C)CC2=O	96
Cc1cccc(-c2nc3scc(CCN)n3n2)c1	72
CCc1ccc(OC)c(S(=O)(=O)NCCN2CCN(c3ccccc3OC)CC2)c1	63
CCC(CC)COC(=O)C(C#N)c1nc2ccccc2nc1N1CCCCC1 (stereo unspecified)	48

Source: PubChem BioAssay (Small Molecule Screening Facility, UW Madison)
